From article PMC7862700, “An all-to-all approach to the identification of sequence-specific readers for epigenetic DNA modifications on cytosine”

Experiments:
Assay in all cases: DAPPL (digital affinity profiling via proximity ligation, sequencing); 10 mM Tris-HCl pH 7.5, 50 mM NaCl, 1 mM DTT, 4% glycerol, room temperature, 30 min; GST-TFs on glutathione beads, 16-mer random dsDNA library, 0.1% formaldehyde crosslink after washing; high values mean tight binding
FEV = target: T1, FEV (Homo sapiens, UniProt Q99581 1-238); conditions: protein: recombinant; tags: N-terminal GST; dsDNA, one strand shown
T1 sequence: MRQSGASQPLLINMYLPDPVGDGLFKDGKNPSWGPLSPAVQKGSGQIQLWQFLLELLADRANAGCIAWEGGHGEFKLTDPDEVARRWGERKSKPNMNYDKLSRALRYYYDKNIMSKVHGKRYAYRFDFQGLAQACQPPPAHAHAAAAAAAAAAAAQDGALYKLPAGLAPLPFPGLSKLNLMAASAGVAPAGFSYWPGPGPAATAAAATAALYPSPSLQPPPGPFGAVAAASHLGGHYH
Outline: (§1)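 Human transcription factors fused to GST were expressed in yeast, captured on glutathione beads, given DNA barcodes and pooled with a GST-only negative control. Pools were incubated with 200 nmole of a 16-mer random double-stranded DNA library in Tris/NaCl/DTT/glycerol buffer at room temperature for 30 min. They were then washed, crosslinked with 0.1% formaldehyde, proximity-ligated (BsaI/T4 ligase, 1 h, 37 °C), PCR-amplified and sequenced on an Illumina NextSeq500. Binding signal is each 6-mer's read frequency for a factor divided by its frequency for the GST control.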

ETV5 = ETV5 (Homo sapiens, UniProt P41161 1-510); conditions: protein: recombinant; tags: N-terminal GST; dsDNA, one strand shown
Sequence of ETV5 (P41161 whole entry): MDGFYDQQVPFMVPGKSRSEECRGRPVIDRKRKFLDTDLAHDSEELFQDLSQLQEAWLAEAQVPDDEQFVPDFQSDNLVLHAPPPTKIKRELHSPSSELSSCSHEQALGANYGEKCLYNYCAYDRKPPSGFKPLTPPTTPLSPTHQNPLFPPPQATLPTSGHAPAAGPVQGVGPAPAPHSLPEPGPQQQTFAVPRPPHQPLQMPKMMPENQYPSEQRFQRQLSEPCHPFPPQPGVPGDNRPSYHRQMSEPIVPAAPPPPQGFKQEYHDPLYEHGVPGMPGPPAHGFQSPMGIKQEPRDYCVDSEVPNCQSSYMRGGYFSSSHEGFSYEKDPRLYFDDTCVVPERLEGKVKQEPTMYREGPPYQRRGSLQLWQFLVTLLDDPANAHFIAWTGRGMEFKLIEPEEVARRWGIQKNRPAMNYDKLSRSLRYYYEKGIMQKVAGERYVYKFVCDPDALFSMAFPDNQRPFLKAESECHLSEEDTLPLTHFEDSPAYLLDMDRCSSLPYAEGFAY
Outline: as §1

HSF1 = HSF1 (Homo sapiens, UniProt Q00613 1-529); conditions: protein: recombinant; tags: N-terminal GST; chain copies: 3; dsDNA, one strand shown
Sequence of HSF1 (Q00613 whole entry): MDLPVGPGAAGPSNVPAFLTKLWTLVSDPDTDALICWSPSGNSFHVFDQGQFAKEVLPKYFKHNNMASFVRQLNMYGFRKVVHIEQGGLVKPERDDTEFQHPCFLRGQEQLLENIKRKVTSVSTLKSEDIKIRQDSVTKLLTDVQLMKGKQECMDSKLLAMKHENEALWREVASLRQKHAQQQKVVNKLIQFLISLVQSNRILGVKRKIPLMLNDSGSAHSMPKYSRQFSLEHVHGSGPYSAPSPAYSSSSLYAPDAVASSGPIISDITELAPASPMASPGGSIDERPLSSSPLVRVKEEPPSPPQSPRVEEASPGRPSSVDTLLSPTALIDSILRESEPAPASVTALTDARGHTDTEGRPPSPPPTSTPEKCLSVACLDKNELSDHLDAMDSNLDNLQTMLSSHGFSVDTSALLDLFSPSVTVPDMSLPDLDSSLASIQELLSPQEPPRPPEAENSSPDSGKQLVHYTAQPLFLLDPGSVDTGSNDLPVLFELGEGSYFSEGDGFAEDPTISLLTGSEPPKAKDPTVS
Outline: as §1

SPIC = target: T2, SPIC (Homo sapiens, UniProt Q8N5J4 1-248); conditions: protein: recombinant; tags: N-terminal GST; dsDNA, one strand shown
T2 sequence: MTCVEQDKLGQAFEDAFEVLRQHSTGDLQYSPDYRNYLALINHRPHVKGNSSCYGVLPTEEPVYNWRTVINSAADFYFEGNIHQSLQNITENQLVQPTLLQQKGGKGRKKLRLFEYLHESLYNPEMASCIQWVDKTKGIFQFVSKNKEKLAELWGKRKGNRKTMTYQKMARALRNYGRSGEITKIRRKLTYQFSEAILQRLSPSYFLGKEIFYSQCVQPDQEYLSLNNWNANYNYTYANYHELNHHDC
Outline: as §1

ELF4 = ELF4 (Homo sapiens, UniProt Q99607 1-663); conditions: protein: recombinant; tags: N-terminal GST; dsDNA, one strand shown
Sequence of ELF4 (Q99607 whole entry): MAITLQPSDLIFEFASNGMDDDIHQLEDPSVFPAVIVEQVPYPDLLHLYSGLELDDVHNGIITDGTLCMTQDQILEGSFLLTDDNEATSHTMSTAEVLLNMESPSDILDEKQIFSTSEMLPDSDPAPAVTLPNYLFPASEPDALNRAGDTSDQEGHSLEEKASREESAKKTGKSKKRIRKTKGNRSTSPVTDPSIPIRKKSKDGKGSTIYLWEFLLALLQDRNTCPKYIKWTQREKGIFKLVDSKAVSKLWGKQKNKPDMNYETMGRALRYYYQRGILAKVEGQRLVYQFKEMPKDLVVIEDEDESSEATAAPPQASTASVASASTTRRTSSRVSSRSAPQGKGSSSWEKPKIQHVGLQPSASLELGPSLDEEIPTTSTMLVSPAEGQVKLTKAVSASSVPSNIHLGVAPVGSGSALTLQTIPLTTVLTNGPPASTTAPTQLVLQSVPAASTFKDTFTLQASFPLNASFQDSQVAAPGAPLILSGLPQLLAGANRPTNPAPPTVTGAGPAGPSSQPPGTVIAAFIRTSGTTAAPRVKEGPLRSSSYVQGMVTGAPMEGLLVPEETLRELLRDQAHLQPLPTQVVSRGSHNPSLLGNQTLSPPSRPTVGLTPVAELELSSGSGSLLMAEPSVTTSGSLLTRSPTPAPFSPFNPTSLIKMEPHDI
Outline: as §1

ELK4 = target: T3, ELK4 (Homo sapiens, UniProt P28324-2 1-405); conditions: protein: recombinant; tags: N-terminal GST; dsDNA, one strand shown
T3 sequence: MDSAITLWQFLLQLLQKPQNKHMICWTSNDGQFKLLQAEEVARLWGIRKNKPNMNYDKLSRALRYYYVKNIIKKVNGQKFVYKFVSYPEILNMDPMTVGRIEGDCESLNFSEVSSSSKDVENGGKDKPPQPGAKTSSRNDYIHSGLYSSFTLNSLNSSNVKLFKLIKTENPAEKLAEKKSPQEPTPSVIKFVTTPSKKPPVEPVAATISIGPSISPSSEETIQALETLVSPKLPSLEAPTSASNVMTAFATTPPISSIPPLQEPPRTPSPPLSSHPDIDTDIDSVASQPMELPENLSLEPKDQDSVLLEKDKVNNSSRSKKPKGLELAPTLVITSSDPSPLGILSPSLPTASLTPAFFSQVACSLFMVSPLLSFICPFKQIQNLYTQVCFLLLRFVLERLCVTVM
Outline: as §1

ETV2 = target: T4, ETV2 (Homo sapiens, UniProt O00321 1-342); conditions: protein: recombinant; tags: N-terminal GST; dsDNA, one strand shown
T4 sequence: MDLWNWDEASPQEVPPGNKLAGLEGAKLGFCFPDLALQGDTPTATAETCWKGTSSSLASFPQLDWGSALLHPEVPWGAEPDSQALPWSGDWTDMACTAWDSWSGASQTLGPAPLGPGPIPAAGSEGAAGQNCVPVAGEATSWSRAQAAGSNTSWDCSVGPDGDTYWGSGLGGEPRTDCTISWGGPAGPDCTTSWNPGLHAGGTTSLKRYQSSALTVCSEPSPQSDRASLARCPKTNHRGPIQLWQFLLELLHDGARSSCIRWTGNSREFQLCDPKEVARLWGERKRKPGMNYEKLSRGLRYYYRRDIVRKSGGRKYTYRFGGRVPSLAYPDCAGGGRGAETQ
Outline: as §1

ELF3 = target: T5, ELF3 (Homo sapiens, UniProt P78545 1-371); conditions: protein: recombinant; tags: N-terminal GST; dsDNA, one strand shown
T5 sequence: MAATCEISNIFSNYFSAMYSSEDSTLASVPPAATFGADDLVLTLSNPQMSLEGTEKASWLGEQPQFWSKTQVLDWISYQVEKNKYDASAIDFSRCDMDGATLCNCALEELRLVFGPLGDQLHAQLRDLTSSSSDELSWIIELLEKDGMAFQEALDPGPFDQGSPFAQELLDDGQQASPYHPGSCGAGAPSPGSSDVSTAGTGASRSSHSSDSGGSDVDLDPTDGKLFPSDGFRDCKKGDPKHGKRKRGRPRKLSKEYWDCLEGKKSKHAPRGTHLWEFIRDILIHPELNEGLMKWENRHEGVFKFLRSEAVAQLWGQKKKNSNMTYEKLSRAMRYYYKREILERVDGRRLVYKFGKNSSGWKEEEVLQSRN
Outline: as §1

CRX = CRX (Homo sapiens, UniProt O43186 1-299); conditions: protein: recombinant; tags: N-terminal GST; dsDNA, one strand shown
Sequence of CRX (O43186 whole entry): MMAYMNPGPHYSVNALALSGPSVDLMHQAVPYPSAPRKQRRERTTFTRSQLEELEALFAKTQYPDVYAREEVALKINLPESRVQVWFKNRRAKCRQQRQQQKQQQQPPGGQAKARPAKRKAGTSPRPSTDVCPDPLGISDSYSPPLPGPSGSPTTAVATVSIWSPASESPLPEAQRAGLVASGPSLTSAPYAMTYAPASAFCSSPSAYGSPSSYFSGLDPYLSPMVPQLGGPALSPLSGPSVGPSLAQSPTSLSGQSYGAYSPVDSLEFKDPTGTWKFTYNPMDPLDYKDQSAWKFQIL
Outline: as §1

ETV1 = ETV1 (Homo sapiens, UniProt P50549 1-477); conditions: protein: recombinant; tags: N-terminal GST; dsDNA, one strand shown
Sequence of ETV1 (P50549 whole entry): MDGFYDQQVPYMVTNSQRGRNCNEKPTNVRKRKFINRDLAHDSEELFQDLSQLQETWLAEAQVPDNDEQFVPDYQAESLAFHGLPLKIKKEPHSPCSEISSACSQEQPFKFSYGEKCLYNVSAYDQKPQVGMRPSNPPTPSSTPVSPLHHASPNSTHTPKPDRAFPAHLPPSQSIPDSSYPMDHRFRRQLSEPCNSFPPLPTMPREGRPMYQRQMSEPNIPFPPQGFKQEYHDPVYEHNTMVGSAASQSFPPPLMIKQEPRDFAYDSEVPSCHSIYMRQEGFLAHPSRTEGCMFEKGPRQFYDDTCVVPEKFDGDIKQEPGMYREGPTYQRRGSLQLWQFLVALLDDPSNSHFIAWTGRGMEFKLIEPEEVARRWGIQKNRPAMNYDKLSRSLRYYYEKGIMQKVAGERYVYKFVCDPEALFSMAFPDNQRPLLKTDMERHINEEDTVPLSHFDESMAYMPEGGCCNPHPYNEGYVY
Outline: as §1

ERF = target: T6, ERF (Homo sapiens, UniProt P50548 1-548); conditions: protein: recombinant; tags: N-terminal GST; dsDNA, one strand shown
T6 sequence: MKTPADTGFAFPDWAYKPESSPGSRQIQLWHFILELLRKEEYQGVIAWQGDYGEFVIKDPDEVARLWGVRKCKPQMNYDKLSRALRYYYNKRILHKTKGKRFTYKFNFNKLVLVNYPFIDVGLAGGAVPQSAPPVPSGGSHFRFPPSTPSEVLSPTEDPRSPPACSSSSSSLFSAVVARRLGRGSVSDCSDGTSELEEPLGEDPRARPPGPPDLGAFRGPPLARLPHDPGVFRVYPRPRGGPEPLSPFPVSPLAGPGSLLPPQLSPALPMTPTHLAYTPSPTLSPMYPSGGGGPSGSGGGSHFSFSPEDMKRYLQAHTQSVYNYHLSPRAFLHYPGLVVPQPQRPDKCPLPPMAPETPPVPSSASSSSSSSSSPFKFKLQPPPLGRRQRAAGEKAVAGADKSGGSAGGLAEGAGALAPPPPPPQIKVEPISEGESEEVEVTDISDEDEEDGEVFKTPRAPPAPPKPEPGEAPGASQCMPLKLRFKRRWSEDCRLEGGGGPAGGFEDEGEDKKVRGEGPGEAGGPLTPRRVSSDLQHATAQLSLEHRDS
Outline: as §1

ETV3L = target: T7, ETV3L (Homo sapiens, UniProt Q6ZN32 1-361); conditions: protein: recombinant; tags: N-terminal GST; dsDNA, one strand shown
T7 sequence: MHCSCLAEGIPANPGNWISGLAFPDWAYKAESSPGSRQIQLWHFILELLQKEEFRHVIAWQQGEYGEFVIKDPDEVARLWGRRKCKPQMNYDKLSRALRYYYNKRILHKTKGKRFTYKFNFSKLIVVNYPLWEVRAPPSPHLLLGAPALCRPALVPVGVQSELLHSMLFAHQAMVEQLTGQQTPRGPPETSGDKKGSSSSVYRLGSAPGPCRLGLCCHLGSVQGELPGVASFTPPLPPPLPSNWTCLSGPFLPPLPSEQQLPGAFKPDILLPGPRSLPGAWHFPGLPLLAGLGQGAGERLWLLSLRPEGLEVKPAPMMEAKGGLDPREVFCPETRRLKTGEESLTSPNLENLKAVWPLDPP
Outline: as §1

ETS2 = target: T8, ETS2 (Homo sapiens, UniProt P15036 1-469); conditions: protein: recombinant; tags: N-terminal GST; dsDNA, one strand shown
T8 sequence: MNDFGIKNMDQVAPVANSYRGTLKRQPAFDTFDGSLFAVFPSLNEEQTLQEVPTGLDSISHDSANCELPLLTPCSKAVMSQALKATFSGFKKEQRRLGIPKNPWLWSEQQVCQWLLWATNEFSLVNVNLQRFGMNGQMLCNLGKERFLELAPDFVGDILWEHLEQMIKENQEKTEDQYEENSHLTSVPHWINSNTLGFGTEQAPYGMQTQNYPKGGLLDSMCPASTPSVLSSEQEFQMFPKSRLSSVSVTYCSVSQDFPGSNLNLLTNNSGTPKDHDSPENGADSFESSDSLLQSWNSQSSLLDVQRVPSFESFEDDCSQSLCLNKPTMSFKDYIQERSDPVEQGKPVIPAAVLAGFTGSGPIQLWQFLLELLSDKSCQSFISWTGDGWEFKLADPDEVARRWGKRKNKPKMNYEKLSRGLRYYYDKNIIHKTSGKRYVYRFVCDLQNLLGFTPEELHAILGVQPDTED
Outline: as §1

SPDEF = target: T9, SPDEF (Homo sapiens, UniProt O95238 1-335); conditions: protein: recombinant; tags: N-terminal GST; dsDNA, one strand shown
T9 sequence: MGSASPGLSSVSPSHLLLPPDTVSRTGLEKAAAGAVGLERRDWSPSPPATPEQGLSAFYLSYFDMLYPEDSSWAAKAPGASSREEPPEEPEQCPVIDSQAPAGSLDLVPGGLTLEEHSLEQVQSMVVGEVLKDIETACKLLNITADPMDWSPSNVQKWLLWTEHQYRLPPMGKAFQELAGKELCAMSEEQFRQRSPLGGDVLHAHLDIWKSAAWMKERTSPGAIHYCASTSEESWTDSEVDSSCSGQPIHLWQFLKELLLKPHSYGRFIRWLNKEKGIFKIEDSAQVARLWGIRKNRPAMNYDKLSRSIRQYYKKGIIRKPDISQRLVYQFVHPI
Outline: as §1

ETV7 = target: T10, ETV7 (Homo sapiens, UniProt Q9Y603 1-341); conditions: protein: recombinant; tags: N-terminal GST; dsDNA, one strand shown
T10 sequence: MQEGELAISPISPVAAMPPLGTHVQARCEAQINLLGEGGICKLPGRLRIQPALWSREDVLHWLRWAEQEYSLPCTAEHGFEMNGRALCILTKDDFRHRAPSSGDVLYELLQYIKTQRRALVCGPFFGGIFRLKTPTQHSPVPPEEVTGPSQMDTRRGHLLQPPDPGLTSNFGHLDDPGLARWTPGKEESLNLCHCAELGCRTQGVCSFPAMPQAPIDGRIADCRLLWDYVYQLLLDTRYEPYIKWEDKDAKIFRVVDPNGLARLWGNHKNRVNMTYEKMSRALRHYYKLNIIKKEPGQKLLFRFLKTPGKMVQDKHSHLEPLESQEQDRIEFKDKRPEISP
Outline: as §1

ELF5 = target: T11, ELF5 (Homo sapiens, UniProt Q9UKW6-2 1-255); conditions: protein: recombinant; tags: N-terminal GST; dsDNA, one strand shown
T11 sequence: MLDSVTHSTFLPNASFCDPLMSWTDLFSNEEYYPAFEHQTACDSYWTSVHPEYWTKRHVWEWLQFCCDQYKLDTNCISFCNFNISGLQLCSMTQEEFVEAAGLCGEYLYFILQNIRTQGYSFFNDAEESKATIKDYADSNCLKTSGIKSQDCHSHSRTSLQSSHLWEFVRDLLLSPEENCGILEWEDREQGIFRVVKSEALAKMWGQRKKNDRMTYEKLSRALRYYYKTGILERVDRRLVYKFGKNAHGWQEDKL
Outline: as §1

ETV3 = target: T12, ETV3 (Homo sapiens, UniProt P41162-2 1-143); conditions: protein: recombinant; tags: N-terminal GST; dsDNA, one strand shown
T12 sequence: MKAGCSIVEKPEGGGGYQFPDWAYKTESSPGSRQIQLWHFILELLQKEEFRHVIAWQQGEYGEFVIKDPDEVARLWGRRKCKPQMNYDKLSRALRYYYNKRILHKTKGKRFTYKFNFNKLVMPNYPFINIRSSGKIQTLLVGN
Outline: as §1

ETV6 = ETV6 (Homo sapiens, UniProt P41212 1-452); conditions: protein: recombinant; tags: N-terminal GST; dsDNA, one strand shown
Sequence of ETV6 (P41212 whole entry): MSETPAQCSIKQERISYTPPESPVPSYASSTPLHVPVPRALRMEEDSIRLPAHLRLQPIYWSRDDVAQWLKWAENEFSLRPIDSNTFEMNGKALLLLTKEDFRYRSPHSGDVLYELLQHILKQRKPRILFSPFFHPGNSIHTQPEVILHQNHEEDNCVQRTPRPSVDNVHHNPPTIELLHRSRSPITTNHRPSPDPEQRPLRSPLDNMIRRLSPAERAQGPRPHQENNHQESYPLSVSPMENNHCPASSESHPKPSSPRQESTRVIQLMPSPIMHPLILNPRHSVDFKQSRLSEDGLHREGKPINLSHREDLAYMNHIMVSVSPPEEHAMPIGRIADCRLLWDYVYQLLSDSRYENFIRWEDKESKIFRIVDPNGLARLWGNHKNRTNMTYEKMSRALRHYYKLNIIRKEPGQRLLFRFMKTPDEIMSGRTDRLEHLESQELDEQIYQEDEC
Outline: as §1

ATTAAA was tested, and the binding signal (FEV) was 1.1 fold enrichment (6-mer frequency, TF over GST control), the binding signal (ETV5) was 1.2 fold enrichment (6-mer frequency, TF over GST control) and the binding signal (HSF1) was 1.97 fold enrichment (6-mer frequency, TF over GST control). The binding signal (SPIC) was 1.14 fold enrichment (6-mer frequency, TF over GST control), the binding signal (ELF4) was 1.16 fold enrichment (6-mer frequency, TF over GST control) and the binding signal (ELK4) was 1.1 fold enrichment (6-mer frequency, TF over GST control). For the same sequence, the binding signal (ETV2) was 1.16 fold enrichment (6-mer frequency, TF over GST control), the binding signal (ELF3) was 1.05 fold enrichment (6-mer frequency, TF over GST control) and the binding signal (CRX) was 2.99 fold enrichment (6-mer frequency, TF over GST control). For the same sequence, the binding signal (ETV1) was 1.18 fold enrichment (6-mer frequency, TF over GST control), the binding signal (ERF) was 1.3 fold enrichment (6-mer frequency, TF over GST control) and the binding signal (ETV3L) was 1.24 fold enrichment (6-mer frequency, TF over GST control). For the same sequence, the binding signal (ETS2) was 1.12 fold enrichment (6-mer frequency, TF over GST control), the binding signal (SPDEF) was 1.14 fold enrichment (6-mer frequency, TF over GST control) and the binding signal (ETV7) was 1.1 fold enrichment (6-mer frequency, TF over GST control). The binding signal (ELF5) was 1.12 fold enrichment (6-mer frequency, TF over GST control), the binding signal (ETV3) was 1.12 fold enrichment (6-mer frequency, TF over GST control) and the binding signal (ETV6) was 1.18 fold enrichment (6-mer frequency, TF over GST control).
